In PubChem BioAssay AID624059 (National Center for Advancing Translational Sciences (NCATS), 2012):
The source made the active and inactive calls. Calls follow the shape of the dose curve; as a rule, active = well fitted curve in the direction sought with a large enough effect; inactive = no such curve, though single readings can be large or run the other way.

Experiment: qHTS for Inhibitors of Mutant Isocitrate Dehydrogenase 1 (IDH1): U87 Cytotoxicity Assay for Probe SAR
Settings: U87MG-IDH1 R132H viability, CellTiter-Glo luminescence, 72 h; series mostly up to 22.1 µM; activity change, negative = cytotoxicity: at the top concentration
Text: Malignant glioblastomas (WHO grade IV), including primary and secondary glioblastomas, are among the most lethal with a median survival of one year, and unfortunately they are also the most prevalent type of brain tumors. By and large the standard of care of gliomas remains the use of the oral alkylating agent temozolomide and radiotherapy following surgical tumor resection. There is an urgent unmet medical need for novel therapeutics for gliomas. IDH mutations occur in up to 70% of grade II-IV secondary glioblastomas, and IDH1 R132H is the most prevalent mutation. […] Wild-type (WT) IDH1 catalyzes the conversion of isocitrate to -ketoglutarate with the concomitant reduction of NADP+ to NADPH. In contrast, IDH1 R132H catalyzes the conversion of alpha-ketoglutarate to 2-hydroxyglutarate (2-HG) with the concomitant oxidation of NADPH to NADP+ [5]. Recently, a second significant advancement for the field was the finding that IDH is an oncogene, and that its metabolic product 2-HG may contribute to the pathogenesis of IDH-mutated cancers. […] Although this link to cancer is tantalizing, the direct evidence of how 2-HG drives pathogenesis of gliomas and AML remains a subject of further research. The goal of this cell assay is to identify whether the small-molecule inhibitors of IDH1 R132H are cytotoxic in U87MG-IDH1 R132H cells. Compounds were screened as concentration-titration series that ranged from 50 microM to 14 nM. NIH Molecular Libraries Probe Production Network [MLPCN] NIH Chemical Genomics Center [NCGC] MLSCN Grant: R03 DA032129 PI Name: Dr. Lenny Dang
Cells were dispensed into 96-well black solid bottom plates at 2500 cells/well (RPMI medium with 10% FBS). The plates were incubated overnight at 37 °C and 5% CO2. The media was aspirated off and fresh media (RPMI and 10% FBS) with compounds in 7-point dose response was added. The plates were incubated for 48 hours at 37 °C and 5% CO2. From each well 100 microL was removed and used for LC-MS analysis to quantitate the amount of 2-HG product. The remaining cells/media were incubated for 24 additional hours at which point 100 uL of Cell Titer Glo (Promega) was added. The plates were shaken for 10 minutes and then incubated at room temperature for 20 minutes. The luminescence was read on the ViewLux in end-point mode (0.5 sec). Concentration-response curves were fitted to the signals arising from the resulting selective ion monitoring. The concentration-response curves were then classified based on curve quality (r2), response magnitude and degree of measured activity, and compounds were subsequently categorized based on their curve class. […] Keywords: Isocitrate dehydrogenase, IDH1, IDH1 R132H, 2-HG, 2-hydroxyglutarate, AML, glioma, MLSMR, MLPCN, NIH Roadmap, qHTS, NCGC

SMILES | activity change, negative = cytotoxicity | Potency
Cc1nc(C)c(C(=O)N(c2cccc(F)c2)C(C(=O)NC2CCCCC2)c2ccccc2)s1 (stereo not drawn) | -12.4% (inactive) | –
Cc1ccccc1C(C(=O)NC1CCCC1)N(C(=O)Cn1cnc2ccccc21)c1cccc(F)c1 (stereo not drawn) | 18.6% (inactive) | –
COc1cccc(N(C(=O)Cc2cccs2)C(C(=O)NC2CCCC2)c2ccccc2)c1 (stereo not drawn) | -9% [at 50 µM] (inactive) | –
Cc1ccccc1C(C(=O)NC1CCCCC1)N(C(=O)Cc1cccs1)c1cccc(F)c1 (stereo not drawn) | -21.8% [at 10.3 µM] (inactive) | –
Cc1ccccc1C(C(=O)NC1CCCCC1)N(C(=O)CNS(=O)(=O)c1ccccc1)c1cccc(F)c1 (stereo not drawn) | – | 10.1 µM (active)
COc1ccc(N(C(=O)Cn2cnc3ccccc32)C(C(=O)NC2CCCCC2)c2ccccc2)cc1 (stereo not drawn) | -6.32% [at 30 µM] (inactive) | –
Cc1ccccc1C(C(=O)NC1CCCC1)N(C(=O)Cc1cccs1)c1ccccc1F (stereo not drawn) | -40% [at 50 µM] (inactive) | –
COc1cccc(C(C(=O)NC2CCCCC2)N(C(=O)c2cccs2)c2ccc3c(c2)OCO3)c1 (stereo not drawn) | -30.4% [at 30 µM] (inactive) | –
O=C(NC1CCCC1)C(c1ccccc1)N(C(=O)Cc1cccs1)c1cccc(F)c1 (stereo not drawn) | -5.77% [at 50 µM] (inactive) | –
Cc1ccccc1C(C(=O)NC1CCCC1)N(C(=O)Cc1cccs1)c1cccc(F)c1 (stereo not drawn) | 6.51% (inactive) | –
Cc1ccccc1C(C(=O)NC1CCCCC1)N(C(=O)c1ccccn1)c1cccc(F)c1 (stereo not drawn) | – | 11.8 µM (active)
COc1ccc(N(C(=O)C2COc3ccccc3O2)C(C(=O)NC2CCCCC2)c2ccccc2)cc1OC (stereo not drawn) | -23.5% [at 30 µM] (inactive) | –
Cc1ccccc1C(C(=O)NC(C)(C)C)N(C(=O)Cc1cccs1)c1cccc(F)c1 (stereo not drawn) | -14.4% (inactive) | –
